We go through 40 molecules from PubChem BioAssay (NCI).

This is part of a sample that, as a whole, favours compounds with a hit. Of some 83,000 tested, about 20% had one in any assay.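 Negative percent growth values reflect cell death: -40 means 40% of the cells present at the start died, and -100 means all died.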 Calls of active or inactive are those of the source.

The experiment deals with IGROV1 ovarian. Briefly: NCI-60 one-dose screen, 48 h (100 = growth as untreated, 0 = no growth, -100 = all killed). The settings on record: 10 µM unless noted. The procedure: Growth inhibition of the IGROV1 human tumor cell line is measured as a screen for anti-cancer activity. Cells are grown in 96 well plates and exposed to the test compound for 48 hours. Compounds are tested at a single concentration, which is 10^-5 M for most compounds. The reported endpoint is percent growth (GI% or GIPRCNT), where numbers from 0 - 100% represent growth inhibition, and numbers from -100% - 0 represent cell death. For example, a value of 40 represents 60% growth inhibition. A value of 0 means no net growth occurred over the course of the experiment. A value of -40 indicates 40% of cells at the beginning of the experiment died by the end of the experiment. A value of -100 means all cells are dead at the end of the experiment.
NCI-60 Human Tumor Cell Lines Screen was performed using the standard one-dose NCI protocol, which is described in more detail at https://dtp.cancer.gov/discovery_development/nci-60/default.htm.
Compounds with GIPRCNT values below 10 were considered active. Activity score was based on GIPRCNT using the following formula: […]
Score is 0 for GIPRCNT values of 100 or above, 50 for GIPRCNT values of 0, and 100 for GIPRCNT values of -100.
Take `Oc1ccc(CNNc2ccnc3c(O)cccc23)c2cccnc12`: the growth is 35.1% (inactive). To `COc1cccc(C(=O)OCCn2nc3c4c(cccc42)C(=O)c2ccccc2-3)c1O` belongs 44.9% (inactive). Under `O=C(CN1N=C(c2ccc(F)cc2)CCC1=O)Nc1nc2ccccc2s1` stands -49.5% (active).

With `C#C[C@@]1(O)[C@@H](CO)O[C@@H](n2cc(Cl)c3c(N)ccnc32)[C@@H]1O`, the growth was 88.3% (inactive). To `CC1=C(CCCOC(=O)NCCCl)C2=C(C)C3(CC3)[C@@](C)(O)C(=O)C2=C1` belongs 4.17% (active); to `COc1cc(C2=NN(c3ccccc3)C(c3cccc(Nc4ccnc5cc(C(F)(F)F)ccc45)c3)C2)cc(OC)c1OC` (stereo not given), 77.9% (inactive). To `Nc1ccccc1NS(=O)(=O)c1ccc(Cl)cc1` belongs 98.3% (inactive); to `CCOCc1cc(C(C)(C)C)ccc1O`, 107% (inactive); to `CCOC(=O)C1=C(C)n2nc(CC#N)c(C#N)c2NC1c1ccc(Cl)cc1` (stereo not given), 84.1% (inactive). To `COc1ccc(OCC(=O)OC(C)C)cc1` belongs 103% (inactive); to `O=C(Nc1nccs1)c1noc2ccccc12`, 84.1% (inactive). As to `COc1cc(C)ccc1Oc1nc(Nc2ccc(N3CCOCC3)cc2)ncc1N=Cc1cc(C(F)(F)F)cc(C(F)(F)F)c1`, the growth was 33.4% (inactive).

With `COc1cc(NC(=O)Nc2cnc(Nc3ccc(N4CCOCC4)cc3)nc2Oc2ccc(F)cc2)cc(OC)c1`, the growth is 94.2% (inactive). `Cc1cc(Cl)cc(CN(Cc2ccccc2)Cc2c(O)ccc3ccccc23)c1O`: the growth was 94.7% (inactive). To `COc1ccc(-c2cc(-c3nnc(SCC(=O)Nc4ccc(/C(C)=N\O)cc4)n3-c3ccccc3)c3cc(OC)ccc3n2)cc1` belongs 39.6% (inactive). For `COc1ccc2nc3nc4ccc[nH]c4cc3c2c1`, the growth is 69.6% (inactive). To `O=Cc1[nH]c(Sc2ccccc2)c2ccccc12` belongs 88.2% (inactive). Under `Nc1c(C(=O)Nc2cccc3ccccc23)sc2nc3c(cc12)COCC3` stands 49.1% (inactive); under `CN1C(=O)c2cc(Cl)nc3c(NC(=O)c4cccc(Cl)c4)c(Cl)c(NC(=O)c4cccc(Cl)c4)c1c23`, -66.2% (active). Under `CC(C)NS(=O)(=O)c1cccc(-c2ccc3c(=O)n(CCCN)c4c(c3c2)C(=O)c2ccccc2-4)c1` stands 102% (inactive). On to `O=C1CCC23OC(C(O)c4ccccc4N12)C1C(Br)=NOC13` (stereo not given), for which the growth was 106% (inactive). With `O=C(Nc1cccc(-c2cccc(F)c2)c1)C1CCN(Cc2cccc3cccnc23)CC1`, the growth is 62.7% (inactive). To `NC(N)=NC(N)=Nc1cc2ccccc2c2ccccc12` belongs 17.2% (inactive); to `COc1ccc(C2=NN(c3ccc(S(N)(=O)=O)cc3)C(c3ccc(Cl)cc3)C2)c(O)c1` (stereo not given), 50.1% (inactive). To `COc1ccc2[nH]c(=O)c(/C=C/C(=O)/C=C/c3ccc(O)c(OC)c3)cc2c1` belongs 2.67% (active); to `COc1ccc2c(c1)Oc1nc(N)c(C#N)c(N)c1C2Sc1ccc(O)cc1` (stereo not given), 62% (inactive).

Turning to `NC(=O)CN1C(=O)c2ccccc2C1=O`, the growth is 105% (inactive).

As to `Cc1cccc(C)c1NCc1nnc(-c2ccco2)o1`, the growth was 85.3% (inactive). With `NS(=O)(=O)c1ccc(C2C3=C(CCCC3=O)OC3=C2C(=O)c2ccccc2C3=O)cc1` (stereo not given), the growth is -52.3% (active). `CCOc1ccccc1C(=O)/C=C/c1cc2ccccc2[nH]c1=O`: the growth was 1.32% (active). To `C=CCn1c(SCC(=O)Nc2ccc(C(=O)/C=C/c3cc(OC)c(OC)c(OC)c3)cc2)nnc1-c1ccccc1` belongs 86.9% (inactive); to `CSc1nc(-c2ccco2)c2c(N)[nH]nc2n1`, 109% (inactive). To `COc1ccc(Nc2nc(SCC(C)C)nc(-c3ccc(F)cc3)c2C#N)cc1` belongs 71.4% (inactive). To `O=C(Nc1nc2ccc(C(F)(F)F)cc2s1)c1cc(Cl)ccc1O` belongs 30.8% (inactive); to `COc1cc(NCC(=O)Nc2cc(Nc3ccc(C)cc3)ncn2)c(Cl)c(OC)c1Cl`, 82.5% (inactive); to `CCOCCc1c(O)nc(SC)[nH]c1=O`, 100% (inactive). In the case of `CC(=O)Oc1c2c(nc3c1c1ccccc1n3Cc1ccccc1)-c1ccccc1C2`, the growth was 81.1% (inactive). As to `CCOC(=O)c1c(C)nc2c(c1N)/C(=C/c1cccs1)C(=O)N2Cc1ccccc1`, the growth was 48% (inactive). To `Nc1c(C(=O)Nc2ccccn2)sc2nc3c(cc12)CCCCCC3` belongs 28.9% (inactive). For `COc1ccc(Cl)c([N+](=O)[O-])c1`, the growth was 108% (inactive).
